# From PubChem BioAssay (Tox21)
# Values joined by “and” are separate entries in the source; they are usually repeats but may differ in a detail not shown here. Identical values can stand only once. Inconclusive results are not listed. A call without a number means that no potency is given here. Active and inactive are the calls of the source. Calls follow the shape of the dose curve; as a rule, active = well fitted inhibition curve with a large enough effect in the repeat runs; inconclusive = weak or mixed curves; inactive = flat fitted curve, though single readings scatter.
# Assay: qHTS assay to identify small molecule HDAC inhibitors (AID 1259364); also: nearly all actives have a fitted effect of over 45% in size
# Conditions: HCT-116 HDAC-Glo I/II luminescence, 2 h; series mostly up to 92.4 µM
# From the text: U.S. Tox21 Program National Center for Advancing Translational Sciences [NCATS] NIH Chemical Genomics Center [NCGC] U.S. Environmental Protection Agency [EPA] National Institutes of Environmental Health Sciences [NIEHS] National Toxicology Program [NTP] U.S. Food and Drug Administration [FDA] Tox21 Assay Overview: Histone deacetylases (HDACs) are a group of epigenetic enzymes that regulate gene expression by histone deacetylation. HDACs are capable of introducing epigenetic modifications and such aberrations contribute to the onset and progression of several human diseases, thus making HDACs a popular therapeutic target. For identifying endogenous class I/II HDAC inhibitors a homogenous, luminogenic HDAC I/II cell based assay was used to measure the relative activity of class I and II HDACs from cells. Wild type HCT-116 cells were used to screen Tox21 libraries for identifying class I/II HDAC inhibitors.
# Tox21 Assay Protocol Summary: HCT-116 cells were dispensed at 1,500 per well in 5uL of culture medium into white solid bottom 1536-well plates (Greiner Bio-One, Monroe, NC) using a Multidrop Combi (Thermo Scientific, Waltham, MA) dispenser. The assay plates were incubated at 37 C and 5% CO2 for an overnight, and then 23nL of compounds dissolved in DMSO and positive control were transferred using a Pintool station (Wako, San Diego, CA). The assay plates were incubated at 37C and 5% CO2 for 2hr. After compound treatment, 4uL of HDAC-Glo reagent (Promega Corporation, Madison, WI) was added to each well of the assay plates using Flying Reagent Dispenser (FRD, Aurora Discovery, San Diego, CA) and incubated the assay plates at room temperature for 30min. The luminescence signal was quantified using a ViewLux plate reader (Perkin Elmer, Shelton, CT).
# Potency is read from the fitted curve at half-maximal effect.
row,Compound,Potency
1,CNC(=S)S,inactive
2,O=C(O)CF,inactive
3,CN(C)P(=O)(N(C)C)N(C)C,inactive
4,CC(C)(C#N)N=NC(C)(C)C#N,inactive
5,NN=C(N)N,inactive
6,CNC(=O)Oc1cccc2c1OC(C)(C)C2,inactive
7,CCCCCCCCCCCCCl,inactive
8,O=C1Nc2ccc(Cl)cc2C(c2ccccc2)=NC1O (stereo not given),inactive
9,CCNCC,inactive
10,CCCCC(C#N)(Cn1cncn1)c1ccc(Cl)cc1 (stereo not given),inactive
11,CC(C)=CC1C(C(=O)OCc2cccc(Oc3ccccc3)c2)C1(C)C (stereo not given),inactive
12,C=CC(Cl)CCl (stereo not given),inactive
13,OCCOCCO,inactive
14,Nc1ccc([N+](=O)[O-])cc1N,inactive
15,CCOP(=O)(O)OCC (tested in a mixture with another compound),inactive
16,Nc1ccc2ccccc2c1,inactive
17,Cc1ccc([N+](=O)[O-])cc1,inactive
18,N#Cc1c(Cl)c(Cl)c(Cl)c(C#N)c1Cl,inactive
19,COC(=O)Nc1nc2ccccc2[nH]1,24.3 µM (active) and 27.3 µM (active)
20,CCC1(c2ccc(N)cc2)CCC(=O)NC1=O (stereo not given),inactive

row,Compound,Potency
1,C[N+](C)(C)C,inactive
2,Cl,inactive
3,Brc1ccc(Br)cc1,inactive
4,Nc1ncn[nH]1,inactive
5,CC1CC(=O)O1 (stereo not given),inactive
6,Clc1ccc(C(Cl)(Cl)Cl)cc1,inactive
7,CC1(C)Cc2cccc(O)c2O1,inactive
8,CC(C)(c1ccccc1)c1ccc(O)cc1,inactive
9,NC(=O)CN1CCCC1=O,inactive
10,C[C@]12CCC(=O)C=C1CC[C@@H]1[C@@H]2CC[C@@]2(C)[C@H]1CC[C@]2(C)O,inactive
11,Oc1ccc(Cl)cc1Cl,inactive
12,CCOS(=O)(=O)OCC,inactive
13,Cc1ccc(N=CN(C)C=Nc2ccc(C)cc2C)c(C)c1,inactive
14,C[N+](C)(C)CC(=O)O,inactive
15,CS(=O)(=O)NC(=O)c1cc(Oc2ccc(C(F)(F)F)cc2Cl)ccc1[N+](=O)[O-],inactive
16,CCN(CC)C(=O)C(C)Oc1cccc2ccccc12 (stereo not given),inactive
17,CC(C)COC(=O)c1ccccc1C(=O)OCC(C)C,inactive
18,CCOP(=S)(OCC)SCSC(C)(C)C,inactive
19,CCCCCCCC[N+](C)(CCCCCCCC)CCCCCCCC,inactive
20,Clc1ccccc1-c1nnc(-c2ccccc2Cl)nn1,9.6 µM (active) and 4.31 µM (active)
